# In PubChem BioAssay:
# Activity calls are given as the source filed them. Unless noted, how the calls were made is not given here.
# Legend:
# [1] = circadian clock period modulators, cell-based, LOPAC library, luminescence reporter (AID 2774); settings: circadian reporter cells, at 7 µM, actives lie on both sides;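 further: values are relative to mean of DMSO wells on each plate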
# [2] = tested on: Hepatitis C virus NS3 helicase; experiment: HCV NS3 helicase inhibitors, primary screen, biochemical, fluorescence polarization, LOPAC1280 library (AID 687035; in the data active means inhibition above about 37%); settings: Purified HCV NS3 helicase, Cy5-dT15 ssDNA binding fluorescence polarization; stronger effect = higher value; concentration not given here
# [3] = Cy5 fluorescence quenching or enhancement artefacts, artefact control for HCV NS3 helicase inhibitor project, biochemical, LOPAC1280 (AID 687037); settings: Cy5-DNA-NS3h complex fluorescence interference counterscreen
# [4] = biological target: NAD(+) hydrolase SARM1 (Homo sapiens) (UniProt Q6SZW1); experiment: SARM1 TIR NADase inhibitors, cell lysate, NAD-Glo luminescence (AID 1508614;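 active means compound whose remaining NAD level is above about 45 nM, limit read from the data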); settings: SAM-TIR HEK293T lysate NADase, at 1 µM, stronger effect = higher value
# [5] = modifiers of HSF1 nuclear foci, imaging, Selleck Cancer Library (AID 1347162; in the data active means plate-normalised HSF1 focus index below about 0.46); settings: human cells, at 10 µM; SSMD: measured here: HSF1 foci SSMD mean; cell count: measured here: cell number; plate-normalised HSF1 focus index: stronger effect = lower value
# [6] = LFS_MB_P medulloblastoma growth inhibition, cell-based, chromothripsis tumors, cisplatin or BGB combos (AID 1671449; in the data active means inhibition above about 80%;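 further: cells exposed for 96 hours; 0% = vehicle DMSO and 100% = killing by high DMSO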); settings: LFS_MB_P medulloblastoma cells
# [7] = HDN33 neuroblastoma growth inhibition, cell-based, chromothripsis tumors, cisplatin or BGB combos (AID 1671450; in the data active means inhibition above about 80%;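 further: cells exposed to compound for four days; 0% = vehicle DMSO and 100% = cell killing by high DMSO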); settings: HDN33 neuroblastoma cells, stronger effect = higher value
# [8] = ICB984 medulloblastoma cell growth inhibition, synergistic combos for chromothripsis tumors, cisplatin or BGB combos (AID 1671451); settings: ICB984 medulloblastoma cells, drug combinations, stronger effect = higher value;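 further: cells exposed for 96 hours before readout; 0% = vehicle DMSO and 100% = killing by high DMSO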
# [9] = LFS_MB_1R medulloblastoma cell growth inhibition, synergistic combos for chromothripsis tumors, cisplatin or BGB combos (AID 1671452; in the data active means inhibition above about 80%;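 further: cells exposed for 96 hours before readout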); settings: LFS_MB_1R medulloblastoma cells, stronger effect = higher value
# [10] = HTB85 osteosarcoma cell growth inhibition, synergistic combos for chromothripsis tumors, BGB or cisplatin IC20 combos (AID 1671453; in the data active means inhibition above about 80%;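 further: cells exposed for 96 hours before readout; 0% = vehicle DMSO and 100% = high DMSO killing control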); settings: HTB85 osteosarcoma cells, drug combinations, stronger effect = higher value
# [11] = CRL2098 osteosarcoma cell growth inhibition, synergistic combos for chromothripsis tumors, BGB or cisplatin IC20 combos (AID 1671454; in the data active means inhibition above about 80%;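 further: cells exposed for 96 h before readout; 0% = vehicle DMSO and 100% = killing by high DMSO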); settings: CRL2098 osteosarcoma cells, drug combinations, stronger effect = higher value
# [12] = HD-MB03 medulloblastoma cell growth inhibition, synergistic combos for chromothripsis tumors, BGB or cisplatin IC20 combos (AID 1671455; in the data active means inhibition above about 83%;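 further: 0% = vehicle DMSO and 100% = high DMSO as cytotoxic control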); settings: HD-MB03 medulloblastoma cells, stronger effect = higher value
# [13] = UWB1.289 ovarian carcinoma cell growth inhibition, synergistic combos for chromothripsis tumors, BGB or cisplatin combos (AID 1671456; in the data active means inhibition above about 80%;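 further: cells exposed to compound for four days; 0% = vehicle DMSO and 100% = killing by high DMSO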); settings: UWB1.289 ovarian carcinoma cells, stronger effect = higher value
# [14] = MDA-MB-436 breast carcinoma cell growth inhibition, synergistic combos for chromothripsis tumors, BGB or cisplatin combos (AID 1671458); settings: MDA-MB-436 breast carcinoma growth inhibition, drug combinations, stronger effect = higher value;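 further: cells exposed for 96 hours; 0% = vehicle DMSO and 100% = killing by high DMSO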
# [15] = growth inhibition of BT084 medulloblastoma cells, cell-based, ICGC_MB145, cisplatin and BGB IC40 combos (AID 1671461; in the data active means inhibition above about 80%;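 further: cells exposed to drugs for 96 hours; 0% = vehicle DMSO and 100% = high DMSO full killing control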); settings: drug combinations, stronger effect = higher value
# [16] = growth inhibition of RCMB18 medulloblastoma cells, cell-based, cisplatin and BGB IC40 combos (AID 1671462; in the data active means inhibition above about 80%;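 further: cells exposed to compound for four days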); settings: stronger effect = higher value
# [17] = growth inhibition of CRL1545 osteosarcoma cells, cell-based, cisplatin and BGB IC20 combos (AID 1671464; in the data active means inhibition above about 80%;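 further: cells exposed to compound for 96 hours before readout; 0% = vehicle DMSO and 100% = high DMSO killing control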); settings: stronger effect = higher value
# [18] = measured here: combination with BGB IC40, at 0.05 µM
# [19] = measured here: with BGB IC20 combination, at 0.5 µM
# [20] = measured here: with cisplatin IC20 combination, at 0.5 µM
# [21] = measured here: combination with cisplatin, at 0.5 µM
# Chain of NAD(+) hydrolase SARM1 (Homo sapiens) (Q6SZW1 whole entry, looked up): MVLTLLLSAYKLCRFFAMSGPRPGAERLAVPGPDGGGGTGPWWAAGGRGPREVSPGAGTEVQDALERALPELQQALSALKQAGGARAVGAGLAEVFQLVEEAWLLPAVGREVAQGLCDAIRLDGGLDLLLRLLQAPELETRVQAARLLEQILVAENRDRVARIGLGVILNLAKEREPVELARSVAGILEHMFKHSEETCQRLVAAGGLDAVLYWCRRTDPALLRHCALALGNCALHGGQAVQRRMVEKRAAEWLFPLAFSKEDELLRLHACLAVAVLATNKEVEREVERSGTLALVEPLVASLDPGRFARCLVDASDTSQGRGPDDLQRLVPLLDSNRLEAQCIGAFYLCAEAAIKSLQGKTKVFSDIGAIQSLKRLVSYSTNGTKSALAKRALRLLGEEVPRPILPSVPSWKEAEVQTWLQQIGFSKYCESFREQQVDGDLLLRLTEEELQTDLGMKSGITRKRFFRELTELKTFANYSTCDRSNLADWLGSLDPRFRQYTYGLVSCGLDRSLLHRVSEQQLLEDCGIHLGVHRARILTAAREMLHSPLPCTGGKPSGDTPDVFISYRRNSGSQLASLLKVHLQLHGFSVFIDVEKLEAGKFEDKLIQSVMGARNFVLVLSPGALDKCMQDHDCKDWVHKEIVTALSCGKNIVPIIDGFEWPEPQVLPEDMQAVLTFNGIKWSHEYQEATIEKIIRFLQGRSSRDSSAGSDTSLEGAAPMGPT
smiles,measurement,setting,value
N[C@@H](COP(=O)(O)O)C(=O)O,period change,[1],0.04 h (inactive)
same,inhibition,[2],-1% (inactive)
same,fluorescence ratio (interference),[3],1 (inactive)
same,remaining NAD,[4],10 nM (inactive)
O=C(O)CP(=O)(O)O,period change,[1],0.02 h (inactive)
same,inhibition,[2],-3% (inactive)
same,fluorescence ratio (interference),[3],0.9 (inactive)
C[N+](C)(C)CCOC(=O)CCC(=O)OCC[N+](C)(C)C,period change,[1],0.025 h (inactive)
same,inhibition,[2],2% (inactive)
same,fluorescence ratio (interference),[3],1 (inactive)
CCN(CC)CCCN(c1ccccc1)C1Cc2ccccc2C1,inhibition,[2],-1% (inactive)
same,fluorescence ratio (interference),[3],1 (inactive)
C[C@]12CCC(=O)C=C1CC[C@@H]1[C@@H]2CC[C@@]2(C)[C@H]1CC[C@]2(O)C(=O)CO,period change,[1],-0.335 h (inactive)
same,inhibition,[2],0% (inactive)
same,fluorescence ratio (interference),[3],1 (inactive)
CCC(=O)c1ccc2c(c1)N(CCCN(C)C)c1ccccc1S2,period change,[1],-0.02 h (inactive)
same,inhibition,[2],-4% (inactive)
same,fluorescence ratio (interference),[3],0.9 (inactive)
Nc1cccc2c1CN(C1CCC(=O)NC1=O)C2=O (stereo not drawn),SSMD,[5],2.07
same,cell count,[5],6670
same,plate-normalised HSF1 focus index,[5],1.11 (inactive)
O=c1[nH]c(=O)n([C@H]2C[C@H](O)[C@@H](CO)O2)cc1Br,period change,[1],-0.205 h (inactive)
same,inhibition,[2],-1% (inactive)
same,fluorescence ratio (interference),[3],1 (inactive)
same,inhibition,"[6]; at 0.5 µM, stronger effect = higher value",27% (inactive)
same,inhibition,"[6]; measured here: combination with BGB IC20, at 0.005 µM",-4.77%
same,inhibition,"[6]; measured here: combination with BGB IC40, at 0.005 µM",-39.7%
same,inhibition,[6]; [18],-12.1%
same,inhibition,"[6]; measured here: combination with cisplatin, at 0.5 µM, stronger effect = higher value",74.8%
same,inhibition,"[6]; measured here: combination with cisplatin, at 5 µM, stronger effect = higher value",-36%
same,inhibition,"[7]; BGB combo, at 5 µM",11.2%
same,inhibition,[7]; at 0.5 µM,21.5% (inactive)
same,inhibition,"[7]; cisplatin combo, at 5 µM",2.65%
same,inhibition,[7]; [19],31.8%
same,inhibition,[7]; [20],4.43%
same,inhibition,"[7]; single agent, at 5 µM",17%
same,inhibition,"[8]; BGB IC20 combo, at 0.005 µM",-12.2%
same,inhibition,"[8]; BGB IC40 combo, at 0.005 µM",-50%
same,inhibition,"[8]; BGB IC40 combo, at 0.05 µM",-16.9%
same,inhibition,[8]; at 0.5 µM,-24.2% (inactive)
same,inhibition,"[8]; cisplatin combo, at 0.05 µM",-21.6%
same,inhibition,"[8]; cisplatin combo, at 0.5 µM",-35.3%
same,inhibition,"[8]; cisplatin combo, at 5 µM",-5.29%
same,inhibition,"[8]; measured here: 5 uM single agent, at 5 µM",-6.23%
same,inhibition,[9]; at 0.5 µM,-8.78% (inactive)
same,inhibition,[9]; [18],-9.5%
same,inhibition,[9]; [21],-3.13%
same,inhibition,"[9]; measured here: combination with cisplatin, at 5 µM",18.2%
same,inhibition,[10]; at 0.5 µM,-5% (inactive)
same,inhibition,"[10]; measured here: with BGB IC20, at 0.5 µM",-14.3%
same,inhibition,"[10]; measured here: with BGB IC20, at 5 µM",-8.79%
same,inhibition,"[10]; measured here: with cisplatin IC20, at 0.5 µM",-8.95%
same,inhibition,"[10]; measured here: with cisplatin IC20, at 5 µM",4.02%
same,inhibition,"[10]; single agent, at 5 µM",9.21%
same,inhibition,[11]; at 0.5 µM,-34.2% (inactive)
same,inhibition,"[11]; measured here: combination with BGB at IC20, at 0.5 µM",-5.25%
same,inhibition,"[11]; measured here: combination with cisplatin at IC20, at 0.5 µM",-22.4%
same,inhibition,[12]; at 0.5 µM,14.2% (inactive)
same,inhibition,"[12]; measured here: combo with BGB at IC20, at 0.5 µM",14.5%
same,inhibition,"[12]; measured here: combo with cisplatin at IC20, at 0.5 µM",32.3%
same,inhibition,[13]; at 0.5 µM,3.4% (inactive)
same,inhibition,"[13]; measured here: inhibition with BGB combination, at 0.05 µM",-18.3%
same,inhibition,"[13]; measured here: inhibition with cisplatin combination, at 0.05 µM",-5.15%
same,inhibition,[14]; at 0.5 µM,-4.92% (inactive)
same,inhibition,"[14]; measured here: BGB combination, at 0.5 µM",-11.6%
same,inhibition,"[14]; measured here: BGB combination, at 5 µM",-22.5%
same,inhibition,"[14]; measured here: cisplatin combination, at 0.5 µM",-2.86%
same,inhibition,"[14]; measured here: cisplatin combination, at 5 µM",-6.5%
same,inhibition,[15]; at 0.5 µM,-8.02% (inactive)
same,inhibition,"[15]; cisplatin combination, at 0.5 µM",3.56%
same,inhibition,"[15]; cisplatin combination, at 5 µM",-1.86%
same,inhibition,"[15]; measured here: BGB IC40 combination 0.05 uM, at 0.05 µM",-20.2%
same,inhibition,"[15]; single agent, at 5 µM",-7.12%
same,inhibition,[16]; at 0.5 µM,-10.5% (inactive)
same,inhibition,"[16]; cisplatin combo, at 5 µM",28.1%
same,inhibition,"[16]; measured here: BGB IC40 combination, at 0.05 µM",-19.3%
same,inhibition,[16]; [21],32.5%
same,inhibition,"[16]; single agent, at 5 µM",-34.1%
same,inhibition,[17]; at 0.5 µM,8.96% (inactive)
same,inhibition,[17]; [19],3.57%
same,inhibition,[17]; [20],11.6%
same,inhibition,"[17]; single agent, at 0.05 µM",-0.752%
same,inhibition,"[17]; single agent, at 5 µM",41.5%
OCCN1CCN(CCCN2c3ccccc3C=Cc3ccccc32)CC1,inhibition,[2],-5% (inactive)
same,fluorescence ratio (interference),[3],1 (inactive)
CCNC(=O)N1CCN(CCCC(c2ccc(F)cc2)c2ccc(F)cc2)CC1,period change,[1],-0.05 h (inactive)
same,inhibition,[2],-1% (inactive)
same,fluorescence ratio (interference),[3],1 (inactive)
CC1=C(CC(=O)O)c2cc(F)ccc2/C1=C\c1ccc(S(C)(=O)=O)cc1,period change,[1],0.07 h (inactive)
same,inhibition,[2],-4% (inactive)
same,fluorescence ratio (interference),[3],1 (inactive)
O=C(O)CN(CCOCCOCCN(CC(=O)O)CC(=O)O)CC(=O)O,period change,[1],0.1 h (inactive)
same,inhibition,[2],-1% (inactive)
same,fluorescence ratio (interference),[3],1 (inactive)
OCCN1CCN(CC/C=C2/c3ccccc3Sc3ccc(C(F)(F)F)cc32)CC1,period change,[1],-0.1 h (inactive)
same,inhibition,[2],-1% (inactive)
same,fluorescence ratio (interference),[3],1 (inactive)
Cc1nc2c([nH]1)c(=O)n(C)c(=O)n2Cc1ccco1,period change,[1],0.08 h (inactive)
same,inhibition,[2],-1% (inactive)
same,fluorescence ratio (interference),[3],1 (inactive)
Nc1cc(=O)[nH]c(N)n1,period change,[1],-0.06 h (inactive)
same,inhibition,[2],1% (inactive)
same,fluorescence ratio (interference),[3],1.1 (inactive)
CSc1ccc(C(=O)c2[nH]c(=O)[nH]c2C)cc1,period change,[1],0.015 h (inactive)
same,inhibition,[2],0% (inactive)
same,fluorescence ratio (interference),[3],1.1 (inactive)
Cc1ccc(Nc2c(F)cccc2Cl)c(CC(=O)O)c1,remaining NAD,[4],10 nM (inactive)
C#C[C@]1(OC(C)=O)CC[C@H]2[C@@H]3CCC4=C[C@@H](OC(C)=O)CC[C@@H]4[C@H]3CC[C@@]21C,remaining NAD,[4],10 nM (inactive)
